The panel holds about 83,000 compounds, 20% with a hit somewhere; the sample as a whole holds those more often.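 How to read the values: 0–100, growth inhibition (40 = 60% inhibited); 0, no net growth; -100 to 0, cell death (-40 = 40% of starting cells died; -100 = all dead).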 Calls of active or inactive are those of the source. The calls were made as follows: active = growth percent below 10; inactive = the rest.
Columns and labels:
Test in all cases: NCI-60 one-dose screen, 48 h (100 = growth as untreated, 0 = no growth, -100 = all killed)
Conditions in all cases: 10 µM unless noted
T-47D breast = test system: T-47D breast
BT-549 breast = test system: BT-549 breast
MDA-MB-435 melanoma = test system: MDA-MB-435 melanoma
SW-620 colon = test system: SW-620 colon
MCF7 breast = test system: MCF7 breast
HCT-116 colon = test system: HCT-116 colon
HCC-2998 colon = test system: HCC-2998 colon
KM12 colon = test system: KM12 colon

Measured: growth

CCN1C(=O)N(CC)C2C1NN=c1s/c(=C\c3cccs3)c(=O)n12 (configuration not stated)
active: MDA-MB-435 melanoma -31.8%
inactive: T-47D breast 60.6% | BT-549 breast 19.8% | SW-620 colon 20.9% | MCF7 breast 19.9% | HCT-116 colon 15.4% | HCC-2998 colon 21% | KM12 colon 19.8%

COc1ccc(-c2cc(-c3cc(OC)ccc3OC)nc(SCC(=O)c3ccccc3)c2C#N)cc1
inactive: T-47D breast 80.8% | BT-549 breast 109% | MDA-MB-435 melanoma 103% | SW-620 colon 98.6% | MCF7 breast 98.3% | HCT-116 colon 88.5% | HCC-2998 colon 108% | KM12 colon 96.8%

CC(=O)OC1CCC2(C)C(=CC3C4CCC(=O)C4(C)CCC32)C1 (configuration not stated)
inactive: T-47D breast 105% | BT-549 breast 95.9% | MDA-MB-435 melanoma 116% | SW-620 colon 104% | MCF7 breast 97.6% | HCT-116 colon 100% | HCC-2998 colon 102% | KM12 colon 107%

Cn1c(I)c(C#C[Si](C)(C)C)c(=O)n(C(=O)c2ccccc2)c1=O
inactive: T-47D breast 17.8% | BT-549 breast 42.8% | MDA-MB-435 melanoma 53.9% | KM12 colon 57.3%
active: SW-620 colon -83.4% | MCF7 breast -18.9% | HCT-116 colon -61.6% | HCC-2998 colon 0.121%

O=C1/C(=C/c2ccccc2)CCc2nc3ccccc3c(/C=C/c3ccc(Cl)cc3)c21
inactive: T-47D breast 54% | BT-549 breast 104% | MDA-MB-435 melanoma 95.6% | SW-620 colon 103% | MCF7 breast 51.8% | HCT-116 colon 57.7% | HCC-2998 colon 93.5% | KM12 colon 91.4%

Cn1c(-c2c(N)n(Cc3ccc(C(F)(F)F)cc3)c3nc(C#N)c(C#N)nc23)nc2ccccc21
active: T-47D breast 4.18% | BT-549 breast 7.95% | SW-620 colon 6.57% | MCF7 breast 8.74% | HCT-116 colon -29% | KM12 colon 5.33%
inactive: MDA-MB-435 melanoma 14.9% | HCC-2998 colon 14.7%

N#C/C(=C\c1ccc2c(c1)OCO2)n1nnc2cc(F)c(F)cc21
inactive: T-47D breast 20.6% | BT-549 breast 60% | SW-620 colon 44.3% | MCF7 breast 44.4% | HCT-116 colon 47% | HCC-2998 colon 105% | KM12 colon 47.4%
active: MDA-MB-435 melanoma 3.37%

COc1ccc(-c2csc(C3=C(O)CN(CCCN4CCCC4=O)C3=N)n2)cc1OC
inactive: T-47D breast 86.5% | BT-549 breast 100% | MDA-MB-435 melanoma 116% | SW-620 colon 103% | MCF7 breast 109% | HCT-116 colon 88.7% | HCC-2998 colon 98.3% | KM12 colon 104%

Cc1ccccc1NC(=O)N/C(N)=N/c1nc(C)c(C)s1
inactive: T-47D breast 36.2% | BT-549 breast 66.3% | SW-620 colon 25% | MCF7 breast 21.4% | HCT-116 colon 21.7% | HCC-2998 colon 22.1% | KM12 colon 35%
active: MDA-MB-435 melanoma -46.9%

Cc1ccc2[nH]c(=O)c3c(c2c1)OC(N)=C(C#N)C31c2cc(Br)ccc2-c2ccc(Br)cc21
inactive: T-47D breast 39.4% | BT-549 breast 82.5% | MDA-MB-435 melanoma 59.7% | SW-620 colon 40% | MCF7 breast 34% | HCT-116 colon 67.8% | HCC-2998 colon 70.5% | KM12 colon 52.4%

FC(F)(F)c1cc(Nc2ccc3cc(OCCCN4CCOCC4)ccc3n2)ccc1Cl
inactive: T-47D breast 26% | BT-549 breast 87.9% | MDA-MB-435 melanoma 35% | HCT-116 colon 14.5% | KM12 colon 16.7%
active: SW-620 colon -13.7% | MCF7 breast 6.85% | HCC-2998 colon -18.5%

COC(=O)/C=C1\S/C(=N\NS(=O)(=O)c2ccc(C)cc2)N(c2ccccc2)C1=O
inactive: T-47D breast 99.2% | BT-549 breast 115% | MDA-MB-435 melanoma 102% | SW-620 colon 106% | MCF7 breast 94.5% | HCT-116 colon 103% | HCC-2998 colon 121% | KM12 colon 101%

COc1ccc(-c2nc3c(N)c(CO)c(C)nc3o2)cc1
inactive: T-47D breast 90.9% | BT-549 breast 118% | MDA-MB-435 melanoma 103% | SW-620 colon 118% | MCF7 breast 86.1% | HCT-116 colon 103% | HCC-2998 colon 87% | KM12 colon 96.5%

Cc1cc(NCc2cc(Nc3ccnc4cc(Cl)ccc34)ccc2F)nc(N2CCSCC2)n1
active: T-47D breast -37.8% | MDA-MB-435 melanoma -70.4% | SW-620 colon -14.1% | MCF7 breast 0.0561% | HCT-116 colon -29.1% | HCC-2998 colon 3.4%
inactive: BT-549 breast 46.6% | KM12 colon 14.9%

COc1cc(-c2nc(N3CCN(C)CC3)c3ccccc3n2)cc(OC)c1OC
inactive: T-47D breast 65.3% | BT-549 breast 84.7% | SW-620 colon 53.3% | MCF7 breast 29.5% | HCT-116 colon 31.9% | HCC-2998 colon 88.4% | KM12 colon 53.4%
active: MDA-MB-435 melanoma 0%

O=C(c1ccccc1)c1c(/C=C/c2ccccc2)nc2ccccc2c1/C=C/c1ccc(Br)cc1
inactive: T-47D breast 95.4% | BT-549 breast 111% | MDA-MB-435 melanoma 99.7% | SW-620 colon 98.3% | MCF7 breast 82.7% | HCT-116 colon 87.8% | HCC-2998 colon 115% | KM12 colon 98.7%

CC(=O)c1ccc(NCC(=O)Nc2ccccn2)cc1
inactive: T-47D breast 94.6% | BT-549 breast 104% | MDA-MB-435 melanoma 104% | SW-620 colon 102% | MCF7 breast 86.9% | HCT-116 colon 101% | HCC-2998 colon 110% | KM12 colon 99%

O=[N+]([O-])c1ccc(Sc2cccc[n+]2[O-])c2nonc12
active: HCT-116 colon 2.05%
inactive: T-47D breast 54.9% | BT-549 breast 109% | MDA-MB-435 melanoma 97.9% | SW-620 colon 23.5% | MCF7 breast 25.5% | HCC-2998 colon 98.4% | KM12 colon 68.6%

CCCCCCCCCCCCCCCCCC1=NCCN1CCOC1=C(Cl)C(=O)c2ccccc2C1=O
inactive: T-47D breast 12.6% | BT-549 breast 68% | MDA-MB-435 melanoma 95.5% | MCF7 breast 65.6% | HCT-116 colon 43.6% | HCC-2998 colon 100% | KM12 colon 51%
active: SW-620 colon 7.23%

CCc1ccccc1-n1c(N)c(C#N)c(-c2ccc(N(C)C)cc2)c(C#N)c1=O
inactive: T-47D breast 80% | BT-549 breast 85.5% | MDA-MB-435 melanoma 100% | SW-620 colon 93% | MCF7 breast 94.9% | HCT-116 colon 94.1% | HCC-2998 colon 104% | KM12 colon 97.6%

Cc1cccc(Cc2cnc(NC(=O)c3ccc4nnsc4c3)s2)c1
inactive: T-47D breast 57.8% | BT-549 breast 105% | MDA-MB-435 melanoma 82.7% | SW-620 colon 80.5% | MCF7 breast 95% | HCT-116 colon 87.7% | HCC-2998 colon 87.5% | KM12 colon 77.9%

N=C(N)c1ccc(-c2ccc(-c3cncc4ccccc34)s2)s1
inactive: BT-549 breast 36.9%
active: T-47D breast -58.3% | MDA-MB-435 melanoma -91.2% | SW-620 colon -68.4% | MCF7 breast -68.7% | HCT-116 colon -84.4% | HCC-2998 colon -78.3% | KM12 colon -78.8%

COc1cc(-c2nn(-c3ccccc3)cc2-c2ccnc(NCCNS(=O)(=O)c3ccc(Cl)cc3)n2)ccc1Cl
inactive: BT-549 breast 16.6% | MDA-MB-435 melanoma 28.2% | SW-620 colon 51.1% | MCF7 breast 18% | HCT-116 colon 14.3% | HCC-2998 colon 34.1% | KM12 colon 20.8%
active: T-47D breast 4.68%

Cc1nc2ccccc2c(/C=C/c2ccc(Cl)cc2)c1C(=O)/C=C/c1ccc(F)cc1
inactive: T-47D breast 17.7% | BT-549 breast 13.9% | MCF7 breast 17.6% | KM12 colon 21.2%
active: MDA-MB-435 melanoma -21.3% | SW-620 colon -19.6% | HCT-116 colon -70.5% | HCC-2998 colon -67.3%

COc1ccc2[nH]c(O)c(/C=c3/cc4c(c(-c5ccc(F)c(OC)c5)n3)=Nc3ccccc3-4)c2c1
inactive: T-47D breast 89.6% | BT-549 breast 84.1% | KM12 colon 13.1%
active: MDA-MB-435 melanoma 6.77% | SW-620 colon -23.2% | MCF7 breast 1.29% | HCT-116 colon -91% | HCC-2998 colon -0.339%

COc1cc(N=Nc2ccc(N)cc2)c(OC)cc1N=Nc1ccccc1.[Cl][Zn][Cl]
inactive: T-47D breast 88.2% | BT-549 breast 93.5% | MDA-MB-435 melanoma 98.7% | SW-620 colon 105% | MCF7 breast 85.6% | HCT-116 colon 101% | HCC-2998 colon 98.9% | KM12 colon 105%

N[C@@H](CCCCNCC(=O)O)C(=O)O
inactive: T-47D breast 96.9% | BT-549 breast 111% | MDA-MB-435 melanoma 102% | SW-620 colon 101% | MCF7 breast 105% | HCT-116 colon 106% | HCC-2998 colon 103% | KM12 colon 101%

Cc1cc(O)c(C2=NN(c3ccc(S(N)(=O)=O)cc3)C(c3ccccc3Cl)C2)cc1Cl (configuration not stated)
active: MDA-MB-435 melanoma 8.16% | SW-620 colon -27.4% | MCF7 breast 0.899% | HCT-116 colon -90.4% | HCC-2998 colon -39.4% | KM12 colon -37%
inactive: T-47D breast 18.3% | BT-549 breast 104%

Cc1cc(=O)oc2c1ccc1oc(C#N)c(C)c12
inactive: T-47D breast 88.6% | BT-549 breast 94% | MDA-MB-435 melanoma 95.5% | SW-620 colon 95.7% | MCF7 breast 102% | HCT-116 colon 89.9% | HCC-2998 colon 106% | KM12 colon 104%

Source: PubChem BioAssay (NCI)
